Results filed as inconclusive are left out. Calls of active or inactive are those of the source. Calls come from the whole dose curve; as a rule, active = well fitted curve in the direction sought with a large enough effect; inconclusive = small, poorly fitted or top-dose-only effect, or another doubt; inactive = no such curve, though single readings can be large; an effect the other way counts as inactive or inconclusive.
Columns and labels:
[1] = molecular target: Cellular tumor antigen p53 (Homo sapiens) (UniProt P04637); experiment: Primary qHTS for small molecule compounds that upregulate eGFP-tagged delta133p53alpha (in N-terminal) cells. (AID 2060322); conditions: NCI-H358 eGFP-delta133p53alpha fluorescence, 24 h; activation: active compounds read high;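 note: cells pre-induced with doxycycline then dosed without doxycycline; 0% = DMSO vehicle and 100% = reference activator; nearly all actives have a fitted effect of over 75% in size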
Summary of the method: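 NCI-H358 cells pre-induced 24 h with 10 ng/ml doxycycline for eGFP-delta133p53alpha, plated dox-free and exposed 24 h at 37C to titrated compounds. Fixed, Hoechst-stained; gated GFP peak intensity by laser scanning cytometry, normalized to DMSO (0%) and 57.5 uM 5-azacytidine (100%).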

[2] = molecular target: Aldehyde dehydrogenase, mitochondrial (Homo sapiens) (UniProt P05091); experiment: qHTS for Inhibitors of the Aldehyde Dehydrogenase Family (ALDH2) Primary screen (AID 2061308); conditions: ALDH2 enzyme inhibition qHTS, 1536-well; series mostly up to 56 µM;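 note: plate controls were vehicle for no effect and reference inhibitor for full effect; nearly all actives have a fitted effect of over 55% in size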
[3] = molecular target: Retinaldehyde dehydrogenase 3 (Homo sapiens) (UniProt P47895); experiment: qHTS for Inhibitors of the Aldehyde Dehydrogenase Family (ALDH1A3) Validation screen (AID 2061312); conditions: ALDH1A3 enzyme inhibition qHTS validation, fluorescence; series mostly up to 84.7 µM; note: % is set by controls: 0 for no effect and ±100 for the full control effect; nearly all actives have a fitted effect of over 45% in size
[4] = molecular target: Retinaldehyde dehydrogenase 3 (Homo sapiens) (UniProt P47895); experiment: qHTS for Inhibitors of the Aldehyde Dehydrogenase Family (ALDH1A3) Primary screen (AID 2061315); conditions: ALDH inhibition qHTS; series mostly up to 56 µM;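 note: plate controls were DMSO vehicle for no effect and reference inhibitor for full effect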

Sequence of Cellular tumor antigen p53 (Homo sapiens) (P04637 whole entry, looked up): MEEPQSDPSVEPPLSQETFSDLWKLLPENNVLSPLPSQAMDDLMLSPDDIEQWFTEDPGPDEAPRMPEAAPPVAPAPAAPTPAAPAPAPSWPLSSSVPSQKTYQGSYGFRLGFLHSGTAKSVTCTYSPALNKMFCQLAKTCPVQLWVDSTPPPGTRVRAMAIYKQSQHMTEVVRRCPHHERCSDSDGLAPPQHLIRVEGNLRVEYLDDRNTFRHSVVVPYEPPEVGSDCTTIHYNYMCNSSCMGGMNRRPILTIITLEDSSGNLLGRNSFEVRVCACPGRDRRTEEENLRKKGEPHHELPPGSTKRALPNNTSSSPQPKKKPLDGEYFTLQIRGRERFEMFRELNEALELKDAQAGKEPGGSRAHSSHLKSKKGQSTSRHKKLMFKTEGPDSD

O=C(Nc1nc2ccccc2n1CCc1ccccc1)c1ccccc1
inactive: activation [1] 6.68% | Potency [2] | Potency [3] | Potency [4]

CC(C)[C@@H](C)/C=C/[C@@H](C)[C@H]1CC[C@H]2C3=CC=C4C[C@@H](O)CC[C@]4(C)[C@H]3CC[C@]12C
inactive: activation [1] 14.3% | Potency [2] | Potency [3] | Potency [4]

O=C(NS(=O)(=O)c1ccc(Br)s1)c1ccc(Cl)cc1Cl
inactive: activation [1] -12.4% | Potency [2] | Potency [3] | Potency [4]

CCC1C(=O)N(C)c2cnc(Nc3ccc(C(=O)NC4CCC(N5CCN(CC6CC6)CC5)CC4)cc3OC)nc2N1C(C)C (centres undefined)
inactive: activation [1] 37.2% | Potency [2] | Potency [3] | Potency [4]

CNc1cc2[nH]c(=O)n(-c3ccc(NC(=O)NS(=O)(=O)c4ccc(Cl)s4)cc3)c(=O)c2cc1F
inactive: activation [1] 8.11% | Potency [2] | Potency [3] | Potency [4]

O=C(Nc1ccc(C(F)(F)F)cn1)N1CCN(c2ncccc2C(F)(F)F)CC1
inactive: activation [1] -3.34% | Potency [2] | Potency [3] | Potency [4]
